# Article PMC7862700, “An all-to-all approach to the identification of sequence-specific readers for epigenetic DNA modifications on cytosine”
# Legend:
# Assay in all cases: DAPPL (digital affinity profiling via proximity ligation, sequencing); 10 mM Tris-HCl pH 7.5, 50 mM NaCl, 1 mM DTT, 4% glycerol, room temperature, 30 min; GST-TFs on glutathione beads, 16-mer random dsDNA library, 0.1% formaldehyde crosslink after washing; high values mean tight binding
# [1] = biological target: T1, FEV (Homo sapiens, UniProt Q99581 1-238); conditions: protein: recombinant; tags: N-terminal GST; dsDNA, one strand shown
# T1 sequence: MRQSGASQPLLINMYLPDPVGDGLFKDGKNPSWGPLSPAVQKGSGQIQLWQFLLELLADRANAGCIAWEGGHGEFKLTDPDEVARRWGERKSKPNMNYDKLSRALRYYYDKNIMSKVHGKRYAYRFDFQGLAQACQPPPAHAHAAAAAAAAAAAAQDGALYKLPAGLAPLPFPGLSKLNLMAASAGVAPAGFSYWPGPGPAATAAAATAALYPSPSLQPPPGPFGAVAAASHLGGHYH
# Procedure, shortened: (§1)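 Each value of binding signal is a hexamer's read frequency for a factor divided by the same hexamer's frequency in the tag-only sample. Barcoded, bead-captured GST fusions of human transcription factors made in yeast were pooled with that sample and incubated with 200 nmole of a random double-stranded 16-mer DNA library in Tris/NaCl/DTT/glycerol buffer at room temperature for 30 min. Washing, 0.1% formaldehyde crosslinking, proximity ligation, PCR and Illumina NextSeq500 sequencing followed.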
# [2] = biological target: ETV5 (Homo sapiens, UniProt P41161 1-510); conditions: protein: recombinant; tags: N-terminal GST; dsDNA, one strand shown
# Procedure, shortened: as §1
# [3] = biological target: HSF1 (Homo sapiens, UniProt Q00613 1-529); conditions: protein: recombinant; tags: N-terminal GST; chain copies: 3; dsDNA, one strand shown
# Procedure, shortened: as §1
# [4] = biological target: T2, SPIC (Homo sapiens, UniProt Q8N5J4 1-248); conditions: protein: recombinant; tags: N-terminal GST; dsDNA, one strand shown
# T2 sequence: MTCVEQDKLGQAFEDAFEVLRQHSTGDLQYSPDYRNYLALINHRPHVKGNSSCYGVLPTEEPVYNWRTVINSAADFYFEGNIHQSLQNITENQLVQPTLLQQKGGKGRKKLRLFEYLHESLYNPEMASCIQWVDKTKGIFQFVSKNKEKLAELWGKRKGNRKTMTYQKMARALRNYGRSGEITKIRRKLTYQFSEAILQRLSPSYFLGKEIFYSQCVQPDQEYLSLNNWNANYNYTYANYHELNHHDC
# Procedure, shortened: as §1
# [5] = biological target: ELF4 (Homo sapiens, UniProt Q99607 1-663); conditions: protein: recombinant; tags: N-terminal GST; dsDNA, one strand shown
# Procedure, shortened: as §1
# [6] = biological target: T3, ELK4 (Homo sapiens, UniProt P28324-2 1-405); conditions: protein: recombinant; tags: N-terminal GST; dsDNA, one strand shown
# T3 sequence: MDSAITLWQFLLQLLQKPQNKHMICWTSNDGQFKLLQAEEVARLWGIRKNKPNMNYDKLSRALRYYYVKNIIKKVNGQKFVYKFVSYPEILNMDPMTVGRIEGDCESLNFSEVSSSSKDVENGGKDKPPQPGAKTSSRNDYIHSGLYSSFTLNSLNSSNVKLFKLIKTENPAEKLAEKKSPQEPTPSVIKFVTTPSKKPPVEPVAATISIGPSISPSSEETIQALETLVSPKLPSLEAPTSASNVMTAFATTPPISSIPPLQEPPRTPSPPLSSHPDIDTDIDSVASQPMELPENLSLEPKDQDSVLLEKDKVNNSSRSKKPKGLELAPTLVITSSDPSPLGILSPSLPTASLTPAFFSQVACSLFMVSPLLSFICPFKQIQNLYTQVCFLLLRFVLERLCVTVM
# Procedure, shortened: as §1
# [7] = biological target: T4, ETV2 (Homo sapiens, UniProt O00321 1-342); conditions: protein: recombinant; tags: N-terminal GST; dsDNA, one strand shown
# T4 sequence: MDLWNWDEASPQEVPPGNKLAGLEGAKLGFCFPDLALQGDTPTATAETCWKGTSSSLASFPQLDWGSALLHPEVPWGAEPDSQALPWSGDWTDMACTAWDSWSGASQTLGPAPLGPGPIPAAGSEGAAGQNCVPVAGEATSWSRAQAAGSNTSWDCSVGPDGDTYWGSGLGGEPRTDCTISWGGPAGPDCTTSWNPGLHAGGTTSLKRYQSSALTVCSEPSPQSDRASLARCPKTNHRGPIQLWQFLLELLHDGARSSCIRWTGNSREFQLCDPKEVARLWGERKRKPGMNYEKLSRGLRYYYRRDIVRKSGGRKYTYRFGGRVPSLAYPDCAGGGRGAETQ
# Procedure, shortened: as §1
# [8] = biological target: T5, ELF3 (Homo sapiens, UniProt P78545 1-371); conditions: protein: recombinant; tags: N-terminal GST; dsDNA, one strand shown
# T5 sequence: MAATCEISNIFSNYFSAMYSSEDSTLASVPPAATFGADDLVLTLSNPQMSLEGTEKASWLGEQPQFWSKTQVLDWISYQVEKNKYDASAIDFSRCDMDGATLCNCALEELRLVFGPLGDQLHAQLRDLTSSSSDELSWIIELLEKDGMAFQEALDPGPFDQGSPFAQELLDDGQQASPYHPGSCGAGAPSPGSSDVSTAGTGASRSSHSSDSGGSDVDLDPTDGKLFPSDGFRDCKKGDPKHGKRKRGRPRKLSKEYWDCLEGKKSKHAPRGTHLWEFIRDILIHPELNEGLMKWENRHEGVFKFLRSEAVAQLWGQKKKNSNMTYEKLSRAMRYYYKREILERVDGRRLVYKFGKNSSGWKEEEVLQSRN
# Procedure, shortened: as §1
# [9] = biological target: CRX (Homo sapiens, UniProt O43186 1-299); conditions: protein: recombinant; tags: N-terminal GST; dsDNA, one strand shown
# Procedure, shortened: as §1
# [10] = biological target: ETV1 (Homo sapiens, UniProt P50549 1-477); conditions: protein: recombinant; tags: N-terminal GST; dsDNA, one strand shown
# Procedure, shortened: as §1
# [11] = biological target: T6, ERF (Homo sapiens, UniProt P50548 1-548); conditions: protein: recombinant; tags: N-terminal GST; dsDNA, one strand shown
# T6 sequence: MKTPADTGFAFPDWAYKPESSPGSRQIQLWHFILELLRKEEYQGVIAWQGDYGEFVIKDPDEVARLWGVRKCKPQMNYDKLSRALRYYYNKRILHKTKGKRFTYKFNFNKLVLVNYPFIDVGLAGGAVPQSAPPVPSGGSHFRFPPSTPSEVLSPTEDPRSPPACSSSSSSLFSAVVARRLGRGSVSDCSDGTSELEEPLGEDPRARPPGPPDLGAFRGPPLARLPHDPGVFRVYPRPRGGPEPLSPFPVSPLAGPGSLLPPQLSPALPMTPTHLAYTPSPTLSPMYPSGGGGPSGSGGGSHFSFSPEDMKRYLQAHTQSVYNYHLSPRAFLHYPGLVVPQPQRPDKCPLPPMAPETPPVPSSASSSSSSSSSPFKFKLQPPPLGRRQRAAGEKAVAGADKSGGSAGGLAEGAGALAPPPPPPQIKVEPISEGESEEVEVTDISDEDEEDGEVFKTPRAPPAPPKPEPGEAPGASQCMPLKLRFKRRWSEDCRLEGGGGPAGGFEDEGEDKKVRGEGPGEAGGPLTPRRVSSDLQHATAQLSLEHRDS
# Procedure, shortened: as §1
# [12] = biological target: T7, ETV3L (Homo sapiens, UniProt Q6ZN32 1-361); conditions: protein: recombinant; tags: N-terminal GST; dsDNA, one strand shown
# T7 sequence: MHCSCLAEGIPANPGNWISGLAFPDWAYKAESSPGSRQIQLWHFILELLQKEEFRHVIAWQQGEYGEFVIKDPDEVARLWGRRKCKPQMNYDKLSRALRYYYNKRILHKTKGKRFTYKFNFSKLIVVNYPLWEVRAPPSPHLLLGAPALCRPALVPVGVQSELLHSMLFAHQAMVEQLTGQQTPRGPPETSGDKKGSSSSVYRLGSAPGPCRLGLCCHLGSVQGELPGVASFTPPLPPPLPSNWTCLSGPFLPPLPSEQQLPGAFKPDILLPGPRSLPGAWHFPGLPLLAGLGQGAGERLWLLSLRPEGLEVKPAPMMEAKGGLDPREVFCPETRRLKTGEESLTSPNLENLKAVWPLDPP
# Procedure, shortened: as §1
# [13] = biological target: T8, ETS2 (Homo sapiens, UniProt P15036 1-469); conditions: protein: recombinant; tags: N-terminal GST; dsDNA, one strand shown
# T8 sequence: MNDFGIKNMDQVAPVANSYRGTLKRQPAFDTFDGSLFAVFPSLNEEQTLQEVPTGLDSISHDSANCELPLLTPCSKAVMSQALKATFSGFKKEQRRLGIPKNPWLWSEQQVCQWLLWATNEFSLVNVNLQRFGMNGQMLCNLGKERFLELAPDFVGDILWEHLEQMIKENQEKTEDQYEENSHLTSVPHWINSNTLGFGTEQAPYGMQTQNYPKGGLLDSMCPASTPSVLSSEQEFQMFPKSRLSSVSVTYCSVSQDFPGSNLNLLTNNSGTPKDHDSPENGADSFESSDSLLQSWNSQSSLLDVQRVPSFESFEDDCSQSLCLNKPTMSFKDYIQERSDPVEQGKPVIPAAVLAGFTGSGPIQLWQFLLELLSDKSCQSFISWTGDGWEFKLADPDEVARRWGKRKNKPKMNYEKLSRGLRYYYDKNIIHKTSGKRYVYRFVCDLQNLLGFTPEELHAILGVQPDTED
# Procedure, shortened: as §1
# [14] = biological target: T9, SPDEF (Homo sapiens, UniProt O95238 1-335); conditions: protein: recombinant; tags: N-terminal GST; dsDNA, one strand shown
# T9 sequence: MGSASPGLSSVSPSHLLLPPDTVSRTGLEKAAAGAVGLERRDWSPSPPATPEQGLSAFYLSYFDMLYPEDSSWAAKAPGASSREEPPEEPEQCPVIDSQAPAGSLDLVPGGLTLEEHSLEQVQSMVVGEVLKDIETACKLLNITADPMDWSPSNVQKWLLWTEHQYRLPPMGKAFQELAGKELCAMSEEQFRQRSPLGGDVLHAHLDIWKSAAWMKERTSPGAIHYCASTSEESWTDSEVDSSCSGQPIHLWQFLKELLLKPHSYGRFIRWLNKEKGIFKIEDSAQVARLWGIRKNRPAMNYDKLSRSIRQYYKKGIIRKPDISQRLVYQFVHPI
# Procedure, shortened: as §1
# [15] = biological target: T10, ETV7 (Homo sapiens, UniProt Q9Y603 1-341); conditions: protein: recombinant; tags: N-terminal GST; dsDNA, one strand shown
# T10 sequence: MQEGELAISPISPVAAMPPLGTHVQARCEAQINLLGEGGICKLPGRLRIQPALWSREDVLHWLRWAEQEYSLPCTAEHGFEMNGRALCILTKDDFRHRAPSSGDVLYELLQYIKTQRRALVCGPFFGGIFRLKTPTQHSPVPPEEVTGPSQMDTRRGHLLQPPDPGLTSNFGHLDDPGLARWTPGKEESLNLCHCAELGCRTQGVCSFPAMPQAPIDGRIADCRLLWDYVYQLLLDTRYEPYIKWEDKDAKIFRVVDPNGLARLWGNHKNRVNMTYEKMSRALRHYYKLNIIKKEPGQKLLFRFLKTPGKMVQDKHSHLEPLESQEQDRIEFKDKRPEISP
# Procedure, shortened: as §1
# [16] = biological target: T11, ELF5 (Homo sapiens, UniProt Q9UKW6-2 1-255); conditions: protein: recombinant; tags: N-terminal GST; dsDNA, one strand shown
# T11 sequence: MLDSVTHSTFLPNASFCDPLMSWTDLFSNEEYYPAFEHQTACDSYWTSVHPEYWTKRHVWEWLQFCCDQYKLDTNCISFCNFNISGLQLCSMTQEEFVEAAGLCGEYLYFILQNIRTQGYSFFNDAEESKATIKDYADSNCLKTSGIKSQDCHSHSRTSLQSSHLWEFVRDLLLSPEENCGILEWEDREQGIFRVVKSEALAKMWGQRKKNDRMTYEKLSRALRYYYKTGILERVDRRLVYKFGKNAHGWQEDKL
# Procedure, shortened: as §1
# [17] = biological target: T12, ETV3 (Homo sapiens, UniProt P41162-2 1-143); conditions: protein: recombinant; tags: N-terminal GST; dsDNA, one strand shown
# T12 sequence: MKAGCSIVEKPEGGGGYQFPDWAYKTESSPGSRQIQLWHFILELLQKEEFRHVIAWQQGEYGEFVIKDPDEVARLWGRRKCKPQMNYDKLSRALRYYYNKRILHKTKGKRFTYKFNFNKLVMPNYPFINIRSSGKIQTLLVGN
# Procedure, shortened: as §1
# [18] = biological target: ETV6 (Homo sapiens, UniProt P41212 1-452); conditions: protein: recombinant; tags: N-terminal GST; dsDNA, one strand shown
# Procedure, shortened: as §1
# CRX, sequence (O43186 whole entry): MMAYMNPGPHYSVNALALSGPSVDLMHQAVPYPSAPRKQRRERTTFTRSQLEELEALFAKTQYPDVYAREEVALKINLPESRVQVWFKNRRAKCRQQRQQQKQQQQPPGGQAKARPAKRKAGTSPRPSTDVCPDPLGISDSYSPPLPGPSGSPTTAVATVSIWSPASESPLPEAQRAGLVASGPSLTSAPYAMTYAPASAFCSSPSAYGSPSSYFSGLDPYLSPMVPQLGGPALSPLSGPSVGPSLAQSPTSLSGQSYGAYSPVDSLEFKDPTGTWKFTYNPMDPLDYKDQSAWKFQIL
# HSF1, sequence (Q00613 whole entry): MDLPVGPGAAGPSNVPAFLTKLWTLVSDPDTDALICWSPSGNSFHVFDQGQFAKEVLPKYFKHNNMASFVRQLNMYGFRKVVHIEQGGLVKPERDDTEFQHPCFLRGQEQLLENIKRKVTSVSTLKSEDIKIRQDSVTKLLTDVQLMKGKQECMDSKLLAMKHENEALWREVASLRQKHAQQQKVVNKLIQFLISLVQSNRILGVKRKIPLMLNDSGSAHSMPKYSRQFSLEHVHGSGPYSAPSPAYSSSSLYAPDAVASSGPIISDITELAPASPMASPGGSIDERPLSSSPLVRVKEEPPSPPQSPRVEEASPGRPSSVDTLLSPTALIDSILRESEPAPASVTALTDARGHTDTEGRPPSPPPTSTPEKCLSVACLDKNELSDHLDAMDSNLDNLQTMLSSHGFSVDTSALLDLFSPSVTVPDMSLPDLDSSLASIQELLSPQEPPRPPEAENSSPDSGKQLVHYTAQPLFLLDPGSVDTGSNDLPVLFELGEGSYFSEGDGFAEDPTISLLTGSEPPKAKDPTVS
# ETV5, sequence (P41161 whole entry): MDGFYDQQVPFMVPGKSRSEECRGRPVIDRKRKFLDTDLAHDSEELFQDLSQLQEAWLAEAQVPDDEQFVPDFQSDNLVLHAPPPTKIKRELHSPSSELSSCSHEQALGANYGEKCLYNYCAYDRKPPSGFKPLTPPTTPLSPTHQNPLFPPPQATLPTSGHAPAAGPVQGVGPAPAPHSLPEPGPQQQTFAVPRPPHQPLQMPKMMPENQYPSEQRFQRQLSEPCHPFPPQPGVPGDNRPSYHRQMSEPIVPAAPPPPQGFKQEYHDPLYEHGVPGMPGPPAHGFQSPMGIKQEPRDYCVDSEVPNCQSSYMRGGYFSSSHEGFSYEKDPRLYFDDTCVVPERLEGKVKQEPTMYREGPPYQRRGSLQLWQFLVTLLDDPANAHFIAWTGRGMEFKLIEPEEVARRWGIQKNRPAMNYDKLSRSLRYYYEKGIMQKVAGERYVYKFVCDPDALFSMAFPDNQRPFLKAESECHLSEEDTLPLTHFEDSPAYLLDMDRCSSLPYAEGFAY
# ELF4, sequence (Q99607 whole entry): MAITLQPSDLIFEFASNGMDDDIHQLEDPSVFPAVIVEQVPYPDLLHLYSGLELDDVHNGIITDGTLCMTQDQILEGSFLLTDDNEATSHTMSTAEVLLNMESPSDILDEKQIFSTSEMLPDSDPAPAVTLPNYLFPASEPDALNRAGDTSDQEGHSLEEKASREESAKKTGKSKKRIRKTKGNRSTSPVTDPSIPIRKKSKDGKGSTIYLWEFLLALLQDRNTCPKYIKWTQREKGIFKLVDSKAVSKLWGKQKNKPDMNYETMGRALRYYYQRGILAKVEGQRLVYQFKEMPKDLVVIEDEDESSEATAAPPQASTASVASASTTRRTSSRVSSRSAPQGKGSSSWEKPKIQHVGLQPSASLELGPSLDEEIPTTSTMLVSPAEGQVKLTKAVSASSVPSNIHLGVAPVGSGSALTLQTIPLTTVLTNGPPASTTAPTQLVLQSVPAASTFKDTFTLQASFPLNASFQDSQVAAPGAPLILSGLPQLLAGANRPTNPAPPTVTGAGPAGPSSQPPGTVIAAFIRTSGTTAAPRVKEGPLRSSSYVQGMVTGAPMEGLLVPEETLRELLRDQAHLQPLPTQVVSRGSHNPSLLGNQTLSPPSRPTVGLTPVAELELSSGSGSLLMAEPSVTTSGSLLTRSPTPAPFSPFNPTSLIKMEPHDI
# ETV6, sequence (P41212 whole entry): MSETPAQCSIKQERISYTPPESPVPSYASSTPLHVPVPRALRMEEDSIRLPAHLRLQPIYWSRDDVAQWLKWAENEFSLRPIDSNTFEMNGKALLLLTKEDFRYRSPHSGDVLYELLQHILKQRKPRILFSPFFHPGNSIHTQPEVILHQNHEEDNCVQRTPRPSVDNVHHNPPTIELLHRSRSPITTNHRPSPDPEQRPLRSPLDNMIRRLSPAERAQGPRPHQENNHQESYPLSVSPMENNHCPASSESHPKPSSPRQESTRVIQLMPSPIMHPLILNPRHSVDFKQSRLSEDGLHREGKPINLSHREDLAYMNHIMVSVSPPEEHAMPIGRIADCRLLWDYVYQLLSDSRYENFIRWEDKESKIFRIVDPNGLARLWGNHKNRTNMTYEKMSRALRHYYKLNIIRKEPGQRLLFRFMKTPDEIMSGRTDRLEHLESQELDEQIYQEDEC
# ETV1, sequence (P50549 whole entry): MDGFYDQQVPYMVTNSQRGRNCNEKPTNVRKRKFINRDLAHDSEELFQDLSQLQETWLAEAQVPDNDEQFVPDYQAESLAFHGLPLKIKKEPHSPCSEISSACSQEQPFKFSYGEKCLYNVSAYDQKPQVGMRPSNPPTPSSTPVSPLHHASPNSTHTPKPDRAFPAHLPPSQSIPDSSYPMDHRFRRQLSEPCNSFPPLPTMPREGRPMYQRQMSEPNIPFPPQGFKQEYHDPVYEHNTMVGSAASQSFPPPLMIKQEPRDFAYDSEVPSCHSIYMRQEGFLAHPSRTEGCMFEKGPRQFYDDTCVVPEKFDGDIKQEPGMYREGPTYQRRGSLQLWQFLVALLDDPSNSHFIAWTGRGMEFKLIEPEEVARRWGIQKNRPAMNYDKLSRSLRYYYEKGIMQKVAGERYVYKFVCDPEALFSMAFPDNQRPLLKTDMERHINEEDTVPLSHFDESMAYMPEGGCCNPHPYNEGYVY
sequence,measurement,setting,value
CATTCC,binding signal,[1],"1.21 fold enrichment (6-mer frequency, TF over GST control)"
same,binding signal,[2],"1.29 fold enrichment (6-mer frequency, TF over GST control)"
same,binding signal,[3],"1.67 fold enrichment (6-mer frequency, TF over GST control)"
same,binding signal,[4],"1.11 fold enrichment (6-mer frequency, TF over GST control)"
same,binding signal,[5],"1.27 fold enrichment (6-mer frequency, TF over GST control)"
same,binding signal,[6],"1.28 fold enrichment (6-mer frequency, TF over GST control)"
same,binding signal,[7],"1.31 fold enrichment (6-mer frequency, TF over GST control)"
same,binding signal,[8],"1.2 fold enrichment (6-mer frequency, TF over GST control)"
same,binding signal,[9],"1.07 fold enrichment (6-mer frequency, TF over GST control)"
same,binding signal,[10],"1.19 fold enrichment (6-mer frequency, TF over GST control)"
same,binding signal,[11],"1.22 fold enrichment (6-mer frequency, TF over GST control)"
same,binding signal,[12],"1.28 fold enrichment (6-mer frequency, TF over GST control)"
same,binding signal,[13],"1.28 fold enrichment (6-mer frequency, TF over GST control)"
same,binding signal,[14],"1.29 fold enrichment (6-mer frequency, TF over GST control)"
same,binding signal,[15],"1.19 fold enrichment (6-mer frequency, TF over GST control)"
same,binding signal,[16],"1.28 fold enrichment (6-mer frequency, TF over GST control)"
same,binding signal,[17],"1.27 fold enrichment (6-mer frequency, TF over GST control)"
same,binding signal,[18],"1.3 fold enrichment (6-mer frequency, TF over GST control)"
